Screening data from PubChem BioAssay.
CD11b adhes enh: CD11b/CD18-fibrinogen binding enhancement. P05107+P11215. K562 CD11b/CD18 adhesion to fibrinogen, ATPlite luminescence. activation, % at 10 µM. actives 0.07% (n = 93,000);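 active means 10 µM primary screen giving 50% or more activity, confirmed by 40% or more on retest at that dose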
CYP2C9 activ: CYP2C9 (human) activation; P11712; recombinant CYP2C9, luciferin-H conversion, luminescence; active compounds read high; factor 1 = untreated enzyme, 0 = blocked; activation factor at 5 µM; actives 1.4% (n = 96,000); AID 1024;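 active means activation factor of 2 or more for CYP2C9 at a 5 µM dose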;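 further: 0 = sulfaphenazole-blocked wells and 1 = vehicle-only wells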
CYP2C9 inhib: inhibitors of human CYP2C9 | P11712 | CYP2C9 Supersomes, luciferin-H conversion, luminescence | inhibition, % at 5 µM | actives 20% (n = 96,000) | AID 777;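 active means blocking of liver enzyme CYP2C9 beyond about 50% at 5 µM, limit read from the data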
CD11b adhes inh: inhibitors of human CD11b/CD18 binding to fibrinogen. P05107+P11215. K562 CD11b/CD18 adhesion to fibrinogen, ATPlite luminescence; Mn2+ added to activate the integrin. inhibition, % at 10 µM. actives 0.54% (n = 93,000). AID 1497;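 active means primary inhibition of 50% or more at 10 µM, then 40% or more on retest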
CYP2C19 activ: increases human CYP2C19 enzyme activity. P33261. recombinant CYP2C19, luciferin-H EGE luminescence; active compounds read high; 0 = fully inhibited enzyme, 1 = untreated enzyme. activation factor at 5 µM. 96,000 tested, under 10 active;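 active means activation factor of at least 2 at 5 µM in the primary screen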;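 further: 0 = wells with 2.5 mM tranylcypromine and 1 = vehicle-only wells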
Target sequence (P33261 whole entry, looked up): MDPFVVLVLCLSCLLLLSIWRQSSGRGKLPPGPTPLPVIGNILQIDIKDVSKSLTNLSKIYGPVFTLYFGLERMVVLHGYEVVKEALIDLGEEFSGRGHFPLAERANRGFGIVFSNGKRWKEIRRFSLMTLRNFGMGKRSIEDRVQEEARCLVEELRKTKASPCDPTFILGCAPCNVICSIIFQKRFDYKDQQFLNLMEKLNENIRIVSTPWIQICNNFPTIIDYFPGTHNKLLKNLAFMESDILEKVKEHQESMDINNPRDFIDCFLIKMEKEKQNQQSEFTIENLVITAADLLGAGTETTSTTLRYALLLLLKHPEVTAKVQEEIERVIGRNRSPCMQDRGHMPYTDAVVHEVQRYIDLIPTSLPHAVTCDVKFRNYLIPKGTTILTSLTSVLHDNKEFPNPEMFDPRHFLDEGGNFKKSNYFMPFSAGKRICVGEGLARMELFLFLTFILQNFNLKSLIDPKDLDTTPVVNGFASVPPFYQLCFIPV
CYP2C19 inh: blocks human cytochrome P450 2C19; inhibition, % at 5 µM; CYP2C19 Supersomes, luciferin-H EGE luminescence, 30 min; AID 778; actives 21% (n = 96,000);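 active means CYP2C19 inhibition above a set limit at 5 µM in the primary screen, cut at about 50% in these data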;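 further: plate controls were negative control wells for no effect and 2.5 mM tranylcypromine positive control for full effect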
An asterisk follows results filed as active; · = no result shown. An excerpt weighted towards active compounds, which were near 28% of everything screened.

SMILES	CD11b adhes enh	CYP2C9 activ	CYP2C9 inhib	CD11b adhes inh	CYP2C19 activ	CYP2C19 inh
O=C(NCCc1ccccc1)C1CCN(S(=O)(=O)c2ccc(-n3cnnn3)cc2)CC1	-1.4	0.9	5.3	1.7	1	2.6
CN1CCN(c2cc(-c3ccccc3)nc3cc(-c4ccc(F)cc4)nn23)CC1	-0.4	0.6	37.2	-8.2	0.7	34.0
COc1ccccc1Cn1c(=O)c2ccccc2n2c(SCC(=O)N3CCCCC3)nnc12	-3.8	·	·	5.1	·	·
CC(C)NC(=O)CSc1nnc(-c2ccncc2)n1-c1ccccc1	-2.9	0.4	58.5*	-4.7	0.1	91.8*
CCn1cc(C(=O)N2CCN(c3cccc(Cl)c3)CC2)c2cc(OC)c(OC)cc2c1=O	5.2	0.2	80.1*	6.6	0.2	76.4*
COc1ccccc1NC(=O)C1C2C=CC(O2)C1C(=O)O (configuration not stated)	4.1	0.9	7.8	24.6	1	4.3
COc1ccc(CNC(=O)CN2CCC(C(=O)c3ccc(OC)cc3)CC2)cc1	-1.8	0.3	70.2*	2.6	0.4	63.0*
C=CCn1c(C)cc(C(=O)CSc2nnc(Cc3ccccc3)o2)c1C	0.8	1.4	-43.4	4.3	1	-1.3
Cc1ccccc1CN1C(=O)Nc2ccccc2C(=O)N1C(C)(C)C	0.6	1	0.6	-2.6	0.8	18.3
COc1cccc(OCC(O)CN2CCC(C)CC2)c1 (configuration not stated)	0.6	0.8	18.5	17.1	1.1	-7.3
CCN(CC(=O)Nc1ccccc1C(=O)OC)S(=O)(=O)c1ccc(OC)cc1	10.9	1.3	-25.8	-14.6	0.4	64.7*
O=C1CCCc2c1[nH]c1ccccc21	-5.3	2.2*	-119.2	-5.0	1	-1.5
CCCOC(=O)c1ccc(OCC(O)CN2CCN(C(=O)c3ccccc3)CC2)cc1 (configuration not stated)	-3.0	0.4	64.0*	21.9	0.9	10.8
CN/S(=N/S(=O)(=O)c1ccccc1)c1ccc(C)cc1 (configuration not stated)	-1.4	0.7	25.7	-6.8	0.2	76.0*
Oc1c(Br)cc(C2N=C(c3ccccc3Cl)NO2)cc1Br (configuration not stated)	·	0.8	24.0	·	0.7	26.1
CCOC(=O)CSC1=C(C#N)C(c2ccccc2Cl)C(C(=O)OC)C(=O)N1 (configuration not stated)	-5.7	0.4	64.6*	-1.0	0.4	59.3*
CCCCn1nnnc1NCc1cccc(OC)c1OC	2.2	0.4	61.9*	-4.4	0.2	84.7*
CCCCSc1nc(C)c(CC(=O)O)c(=O)[nH]1	1.9	1	4.6	-22.9	1	1.2
O=C(NC1CCCCCCC1)C1CCN(S(=O)(=O)N2CCC3(CC2)OCCO3)CC1	·	0.5	51.8*	·	0.4	59.8*
C/C(=N\NC(=O)COc1ccc([N+](=O)[O-])cc1)C(C)(C)C	·	0.9	8.2	·	0.8	22.6
Cc1nc(C)c(C(=O)NNC(=O)c2ccc(Br)cc2)s1	-2.1	·	·	11.9	·	·
CC(C)(C)CC(=O)NCc1ccc(F)cc1	-0.6	0.8	17.5	-12.6	0.5	52.7*
C#CCOC(=O)c1ccc(-n2cncn2)nc1	-1.2	0.7	33.0	26.4	0.2	81.8*
Cc1ccc(-c2nc(NC(=O)CSc3nnc(C)s3)ns2)cc1	2.7	0.6	44.4	1.4	0.3	65.0*
O=C(Oc1cccc(N2C(=O)CCC2=O)c1)C1CC(=O)N(c2ccc(F)cc2)C1 (configuration not stated)	2.1	0.9	7.6	-3.2	1.1	-13.4
CSc1nc(N)nc(SCC(=O)c2ccc(C)cc2)c1C#N	3.0	0.5	53.9*	9.0	1	-2.9
Cc1cc(=O)c(C(=O)O)cn1Nc1ccc(Cl)cc1	-2.2	1.1	-5.4	-4.5	0.9	12.0
